Consider 10 compounds from PubChem BioAssay (NCI).

Test [1] can be described thus: NCI Yeast Anticancer Drug Screen. Data for the rad50 strain (AID 155).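 Note: 0% = growth of vehicle-only cultures of the same strain.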 Conditions: S. cerevisiae rad50 strain growth inhibition, hits give high values. An outline of the steps:
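Growth of the mutant yeast was measured after compound exposure and referenced to vehicle-treated cultures.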

Test [2] in a line: NCI Yeast Anticancer Drug Screen. Data for the mec2-1 strain (AID 157). Conditions: S. cerevisiae mec2-1 strain, hits give high values. The gist of the method: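 Growth inhibition is read against vehicle-treated controls after compound exposure of the mec2-1 yeast strain, which is defective in DNA damage repair or cell cycle control.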
A short description of test [3]: NCI Yeast Anticancer Drug Screen. Data for the sgs1 mgt1 strain (AID 161).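 Note: 0% = growth of cultures given vehicle only.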 Conditions: S. cerevisiae sgs1 mgt1 strain, hits give high values. The gist of the method:
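Compounds are added to genetically altered yeast, and growth is compared with cultures given vehicle alone to give percent inhibition.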

Test [4] in a line: NCI Yeast Anticancer Drug Screen. Data for the cln2 rad14 strain (AID 165).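 Note: 0% = growth equal to vehicle treated cultures.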 Conditions: S. cerevisiae cln2 rad14 strain, hits give high values. An outline of the steps: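 Growth inhibition, relative to vehicle-treated controls, is the read-out. The test organism is a yeast strain with defined genetic alterations, cln2 rad14.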
The nature of test [5]: NCI Yeast Anticancer Drug Screen. Data for the bub3 strain (AID 167). Conditions: S. cerevisiae bub3 mutant strain, hits give high values. The gist of the method:
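Whole-cell yeast assay. The mutant strain was incubated with compounds, and growth inhibition was determined by comparison with vehicle-treated cells.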

Test [6] is described as follows: NCI Yeast Anticancer Drug Screen. Data for the mlh1 rad18 strain (AID 175). As to conditions: S. cerevisiae mlh1 rad18 strain growth inhibition, hits give high values. The gist of the method: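 Cells of a genetically altered yeast strain, deficient in DNA damage repair, were treated with compound. Their growth was then compared with that of vehicle-treated cultures to give inhibition.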

The mark [7] stands for this setting: at 5.0 µM (retest, dose inferred, filed as 0.5).
The mark [8] stands for this setting: at 50.0 µM (retest, dose inferred, filed as 5.0).

The panel holds about 79,000 compounds, 15% with a hit somewhere; the sample as a whole holds those more often. Unmarked numbers belong to inactive results. Calls of active or inactive are those of the source. Cut-off read from the data, not from the text of the source: active = growth inhibition above about 70%; inactive = the rest.

Regarding `ON=C(CC(O)(C(F)(F)Cl)C(F)(F)Cl)CC(O)(C(F)(F)Cl)C(F)(F)Cl`, the growth inhibition was 50% in test [1] (setting [7]); 99% (active) in test [1] (setting [8]); 99.7% (active) in test [1] (at 50.0 µM); 69% in test [2] (setting [7]); 100% (active) in test [2] (setting [8]); 99.6% (active) in test [2] (at 50.0 µM). Further, the growth inhibition is 37% in test [3] (setting [7]); 99% (active) in test [3] (setting [8]); 99.5% (active) in test [3] (at 50.0 µM); 68% in test [4] (setting [7]); 99% (active) in test [4] (setting [8]); 99.5% (active) in test [4] (at 50.0 µM). For the same compound, the growth inhibition is 23% in test [5] (setting [7]); 100% (active) in test [5] (setting [8]); 99.8% (active) in test [5] (at 50.0 µM); 62% in test [6] (setting [7]); 99% (active) in test [6] (setting [8]); 99.5% (active) in test [6] (at 50.0 µM).

In the case of `CC(=O)c1c(O)c(C)c(O)c2c1OC1=CC(=O)c3c(C)noc3C12C` (stereo not given), the growth inhibition in test [1] (setting [7]) was -1%; in test [1] (setting [8]) it was 10%; in test [1] (at 50.0 µM), 24.9%; in test [2] (setting [7]) it was -3%; in test [2] (setting [8]), 7%; in test [2] (at 50.0 µM), 26.1%. Also, the growth inhibition in test [3] (setting [7]) was -2%; in test [3] (setting [8]) it was 10%; in test [3] (at 50.0 µM) it was -2.55%; in test [4] (setting [7]), 10%; in test [4] (setting [8]), 16%; in test [4] (at 50.0 µM), 25.3%. Further, the growth inhibition in test [5] (setting [7]) is -9%; in test [5] (setting [8]), 1%; in test [5] (at 50.0 µM), 12.8%; in test [6] (setting [7]), -1%; in test [6] (setting [8]) it was 10%; in test [6] (at 50.0 µM), 54.1%.

As to `COc1ccc(N=N/N=c2\sc3cc(Cl)ccc3n2C)cc1`, the growth inhibition in test [1] (setting [7]) is 29%; in test [1] (setting [8]) it was 57%; in test [1] (at 50.0 µM), 36.9%; in test [2] (setting [7]) it was 18%; in test [2] (setting [8]) it was 43%; in test [2] (at 50.0 µM), 6.15%. Further, the growth inhibition in test [3] (setting [7]) was 21%; in test [3] (setting [8]) it was 42%; in test [3] (at 50.0 µM) it was -30.4%; in test [4] (setting [7]), 28%; in test [4] (setting [8]) it was 56%; in test [4] (at 50.0 µM), 30.4%. The growth inhibition was 21% in test [5] (setting [7]); 62% in test [5] (setting [8]); 5% in test [5] (at 50.0 µM); 28% in test [6] (setting [7]); 63% in test [6] (setting [8]); 38.2% in test [6] (at 50.0 µM).

Consider `Cc1cc2c(c3c1C(=O)CC3)C(C)(C)CC2(C)C`, for which the growth inhibition in test [1] (setting [7]) was 1%; in test [1] (setting [8]), 77% (active); in test [1] (at 50.0 µM), 2.9%; in test [2] (setting [7]), -1%; in test [2] (setting [8]), 76% (active); in test [2] (at 50.0 µM), 9.15%. The growth inhibition in test [3] (setting [7]) was 1%; in test [3] (setting [8]), 70% (active); in test [3] (at 50.0 µM), 1.65%; in test [4] (setting [7]), -2%; in test [4] (setting [8]), 78% (active); in test [4] (at 50.0 µM), -4.5%. The growth inhibition was 25% in test [5] (setting [7]); 92% (active) in test [5] (setting [8]); 70.2% (active) in test [5] (at 50.0 µM); -3% in test [6] (setting [7]); 64% in test [6] (setting [8]); 6.05% in test [6] (at 50.0 µM).

With `CS(=O)(=O)N1C(=O)C2C3CCC(O3)C2C1=O` (stereo not given), the growth inhibition in test [1] (setting [7]) is -142%; in test [1] (setting [8]), 91% (active); in test [1] (at 50.0 µM), 73.5% (active); in test [2] (setting [7]) it was -46%; in test [2] (setting [8]) it was 71% (active); in test [2] (at 50.0 µM), 57.7%. In addition, the growth inhibition in test [3] (setting [7]) is -61%; in test [3] (setting [8]), 52%; in test [3] (at 50.0 µM) it was 26.4%; in test [4] (setting [7]), -56%; in test [4] (setting [8]), 73% (active); in test [4] (at 50.0 µM), 19.5%. Further, the growth inhibition in test [5] (setting [7]) was -74%; in test [5] (setting [8]), 64%; in test [5] (at 50.0 µM) it was 40.8%; in test [6] (setting [7]), -145%; in test [6] (setting [8]), 75% (active); in test [6] (at 50.0 µM) it was 42.6%.

For the compound `Cc1ccc(C(c2ccc(N(C)C)cc2)c2ccc(N(C)C)cc2)cc1`, the growth inhibition is 97% (active) in test [1] (setting [7]); 89% (active) in test [1] (setting [8]); 94.5% (active) in test [1] (at 50.0 µM); 99% (active) in test [2] (setting [7]); 92% (active) in test [2] (setting [8]); 94.7% (active) in test [2] (at 50.0 µM). The growth inhibition is 99% (active) in test [3] (setting [7]); 95% (active) in test [3] (setting [8]); 93.8% (active) in test [3] (at 50.0 µM); 78% (active) in test [4] (setting [7]); 69% in test [4] (setting [8]); 69% in test [4] (at 50.0 µM). For the same compound, the growth inhibition is 98% (active) in test [5] (setting [7]); 92% (active) in test [5] (setting [8]); 94.7% (active) in test [5] (at 50.0 µM); 98% (active) in test [6] (setting [7]); 92% (active) in test [6] (setting [8]); 92.7% (active) in test [6] (at 50.0 µM).

Take `COc1cc(Cc2n[nH]c(=S)n2-c2ccccc2)c(S(N)(=O)=O)cc1OC`: the growth inhibition in test [1] (setting [7]) is 4%; in test [1] (setting [8]) it was 4%; in test [1] (at 50.0 µM) it was 10.1%; in test [2] (setting [7]), 1%; in test [2] (setting [8]), 4%; in test [2] (at 50.0 µM), 0.85%. The growth inhibition in test [3] (setting [7]) was 9%; in test [3] (setting [8]) it was -16%; in test [3] (at 50.0 µM) it was -2.75%; in test [4] (setting [7]), 0%; in test [4] (setting [8]), 4%; in test [4] (at 50.0 µM), 8.55%. In addition, the growth inhibition is -2% in test [5] (setting [7]); 3% in test [5] (setting [8]); 0.15% in test [5] (at 50.0 µM); 0% in test [6] (setting [7]); -62% in test [6] (setting [8]); 11.4% in test [6] (at 50.0 µM).

`O=C(O)c1ccc(N=CC2CO2)cc1` (stereo not given): the growth inhibition in test [1] (setting [7]) was 23%; in test [1] (setting [8]), 11%; in test [1] (at 50.0 µM), -2%; in test [2] (setting [7]), 44%; in test [2] (setting [8]) it was 64%; in test [2] (at 50.0 µM), 0.45%. Also, the growth inhibition in test [3] (setting [7]) was 13%; in test [3] (setting [8]), 10%; in test [3] (at 50.0 µM), 7.05%; in test [4] (setting [7]), 96% (active); in test [4] (setting [8]), 99% (active); in test [4] (at 50.0 µM), 21.8%. Also, the growth inhibition is 90% (active) in test [5] (setting [7]); 98% (active) in test [5] (setting [8]); -10% in test [5] (at 50.0 µM); 32% in test [6] (setting [7]); 22% in test [6] (setting [8]); -3.15% in test [6] (at 50.0 µM).

`Cc1ccc(-n2cc(-c3ccc(Cl)cc3)c3c(NN)ncnc32)cc1`: the growth inhibition in test [1] (setting [7]) is -20%; in test [1] (setting [8]), 30%; in test [1] (at 50.0 µM), 85.7% (active); in test [2] (setting [7]), -11%; in test [2] (setting [8]), 65%; in test [2] (at 50.0 µM), 87.6% (active). The growth inhibition in test [3] (setting [7]) was -8%; in test [3] (setting [8]), 61%; in test [3] (at 50.0 µM) it was 87.5% (active); in test [4] (setting [7]), -20%; in test [4] (setting [8]), 37%; in test [4] (at 50.0 µM), 90.3% (active). Besides, the growth inhibition in test [5] (setting [7]) was -19%; in test [5] (setting [8]), 53%; in test [5] (at 50.0 µM), 87.7% (active); in test [6] (setting [7]) it was -14%; in test [6] (setting [8]), 65%; in test [6] (at 50.0 µM), 76.6% (active).

With `CC(C)C1COC(c2ccc3ccccc3c2-c2c(O[Si](C)(C)C(C)(C)C)ccc3ccccc23)=N1` (stereo not given), the growth inhibition is 20% in test [1] (setting [7]); 20% in test [1] (setting [8]); 93.2% (active) in test [1] (at 50.0 µM); 14% in test [2] (setting [7]); 14% in test [2] (setting [8]); 92% (active) in test [2] (at 50.0 µM). In addition, the growth inhibition is 12% in test [3] (setting [7]); 12% in test [3] (setting [8]); 92.8% (active) in test [3] (at 50.0 µM); 13% in test [4] (setting [7]); 13% in test [4] (setting [8]); 92.7% (active) in test [4] (at 50.0 µM). For the same compound, the growth inhibition in test [5] (setting [7]) is 8%; in test [5] (setting [8]), 8%; in test [5] (at 50.0 µM) it was 91.3% (active); in test [6] (setting [7]) it was 4%; in test [6] (setting [8]), 4%; in test [6] (at 50.0 µM), 91.2% (active).
